Several values for one entry are separate records, joined by “and”; a condition that tells them apart may be missing. Equal entries are not always repeated. In all, about 5,500 compounds went through this assay and about 2,000 (36%) were called active. Another 18% or so got no clear call; they are omitted. Cut-off read from the data, not from the text of the source: active = normalized growth mostly below about 0.91 (no sharp cut-off); inconclusive = no clear call, values can overlap the other calls; inactive = mostly above about 0.92. The list shows a part of the results.
Test: chemical genetic growth profiling, strain panel (AID 1159580);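 note: tested at 20 µM; growth read once vehicle control cultures reached saturation at 30 °C; 1 = growth at the plate median or of vehicle wells; lower values mean less growth of the strain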
Conditions: S. cerevisiae deletion strains, growth OD

Measured: normalized growth

COc1cc(C(=O)O)cc(OC)c1O
inactive: locus YBR021W, strain FUR4, hits give low values 1.08 | locus YBR229C, strain ROT2, hits give low values 0.951 | locus YCL029C, strain bik1, hits give low values 0.976 | locus YDL035C, strain GPR1, hits give low values 1.01 | locus YDL074C, strain BRE1, hits give low values 0.961 | locus YDL101C, strain DUN1, hits give low values 0.982 | locus YDL185W, strain tfp1, hits give low values 0.987 | locus YDL192W, strain arf1, hits give low values 0.98 | locus YDR101C, strain arx1, hits give low values 0.972 | locus YDR150W, strain NUM1, hits give low values 0.979 | locus YDR162C, strain NBP2, hits give low values 1.01 | locus YDR318W, strain mcm21, hits give low values 1 | locus YDR388W, hits give low values 0.978 | locus YDR502C, strain sam2, hits give low values 0.982 | locus YEL061C, strain CIN8, hits give low values 0.986 | locus YER110C, hits give low values 0.977 | locus YER155C, strain BEM2, hits give low values 1 | locus YER167W, strain BCK2, hits give low values 1 | locus YGL078C, strain dbp3, hits give low values 0.986 | locus YGL086W, strain mad1, hits give low values 0.978 | locus YGL248W, strain PDE1, hits give low values 0.985 | locus YGR135W, strain pre9, hits give low values 1.05 | locus YGR229C, strain SMI1, hits give low values 1.01 | locus YGR252W, strain gcn5, hits give low values 1.04 | locus YHR030C, strain SLT2, hits give low values 1.04 and 0.994 | locus YHR079C, strain IRE1 (second series), hits give low values 0.977 | locus YHR079C, strain IRE1, hits give low values 1.02 | locus YHR094C, strain hxt1, hits give low values 0.984 | locus YHR129C, strain ARP1, hits give low values 0.997 | locus YHR200W, strain rpn10, hits give low values 0.98 | locus YIL066C, strain RNR3, hits give low values 0.981 | locus YIL073C, strain SPO22, hits give low values 0.983 | locus YIL125W, strain kgd1, hits give low values 0.987 | locus YIR030C, strain dcg1, hits give low values 0.988 | locus YJL095W, strain BCK1, hits give low values 1.03 and 0.981 | locus YJL134W, strain LCB3, hits give low values 0.994 | locus YJL168C, strain set2, hits give low values 0.975 | locus YJL187C, strain SWE1 (second series), hits give low values 0.971 | locus YJR043C, strain POL32, hits give low values 0.991 | locus YJR066W, strain TOR1, hits give low values 0.96 | locus YJR075W, strain HOC1, hits give low values 0.997 | locus YKL009W, strain mrt4, hits give low values 0.983 | locus YKL068W, hits give low values 0.989 | locus YKL085W, strain MDH1 (second series), hits give low values 0.983 | locus YKL085W, strain MDH1, hits give low values 0.983 | locus YKR001C, strain vps1, hits give low values 0.981 | locus YLR039C, strain RIC1, hits give low values 0.952 | locus YLR058C, strain SHM2, hits give low values 0.98 | locus YLR102C, strain apc9, hits give low values 0.985 | locus YLR113W, strain HOG1, hits give low values 1.01 | locus YLR262C, strain YPT6, hits give low values 0.963 | locus YLR268W, strain sec22, hits give low values 0.991 | locus YLR330W, strain CHS5, hits give low values 0.996 | locus YLR342W, strain FKS1 (second series), hits give low values 1.05 | locus YLR371W, strain rom2, hits give low values 0.965 | locus YLR418C, strain cdc73, hits give low values 1.01 | locus YML016C, strain PPZ1, hits give low values 0.984 | locus YML032C, strain rad52, hits give low values 0.975 | locus YML124C, strain tub3, hits give low values 0.979 | locus YMR078C, strain ctf18, hits give low values 0.977 | locus YMR223W, strain ubp8, hits give low values 1.04 | locus YMR307W, strain GAS1, hits give low values 1.01 | locus YNL067W, strain RPL9B, hits give low values 0.962 | locus YNL128W, strain TEP1, hits give low values 0.989 | locus YNL183C, strain NPR1, hits give low values 0.979 | locus YNL233W, strain BNI4, hits give low values 0.982 | locus YNL250W, strain rad50, hits give low values 0.976 | locus YNL271C, strain bni1, hits give low values 0.987 | locus YNL298W, strain CLA4, hits give low values 0.994 | locus YNL307C, strain MCK1, hits give low values 0.987 | locus YNR052C, strain pop2, hits give low values 0.993 | locus YOL012C, strain htz1 1.1 | locus YOL147C, strain pex11, hits give low values 0.984 | locus YOR061W, strain CKA2, hits give low values 0.964 | locus YOR069W, strain VPS5, hits give low values 0.995 | locus YOR136W, strain idh2, hits give low values 0.971 | locus YOR144C, strain elg1, hits give low values 0.991 | locus YOR184W, strain ser1, hits give low values 0.992 | locus YOR231W, strain MKK1, hits give low values 1.04 | locus YOR316C, strain cot1, hits give low values 0.97 | locus YPL241C, strain CIN2, hits give low values 0.999 | locus YPL256C, strain CLN2, hits give low values 1.04 | locus YPR119W, strain clb2, hits give low values 0.97 | locus YPR141C, strain kar3, hits give low values 0.969 | locus YPR163C, strain tif3, hits give low values 0.989 | locus YPR167C, strain met16, hits give low values 0.988 | strain wtn01, hits give low values 1

Source: PubChem BioAssay AID1159580 (chemical genetic matrix, 2015)
